Screening data deposited in PubChem BioAssay by several laboratories.
HSP90 refold inh = HSP90 refolding inhibition in rabbit reticulocyte lysate. luciferase refolding luminescence, 3 h. 0.91% of 290,000 active. inhibition, % at 5.6 µM. AID 1789;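 active = inhibition above the screen-wide mean plus 3 SD, computed separately per campaign, cut at about 16% in these data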;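 note: inhibitors lower the luminescence because luciferase stays unfolded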
aDG glyco up = increases alpha dystroglycan glycosylation | Pro5-aDG cells, alpha-DG glycosylation AlphaScreen (IIH6); 0% Pro5, 100% B10-LARGE cell signal | activation, % at 10 µM | 0.22% of 360,000 active;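 active = activation of at least 8% versus controls, or a plate z-score of at least 8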;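 note: Pro5 are CHO cells carrying HIG-tagged alpha-DG that lacks glycosylation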
LGR2 inh = Drosophila LGR2 receptor signaling inhibition | HEK293 LGR2, CRE-luciferase, bursicon-stimulated, 4 h | 0.35% of 380,000 active | inhibition, % at 9.99 µM;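 active = drop in luminescence signal, shown as inhibition above about 50% in the replicate tests, limit read from the data, passing the limit was not always enough; inconclusive = probably only some replicates passing the limit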;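 note: agonist challenge used bursicon conditioned medium at about half maximal strength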
TROY NFkB inh = blocks TROY-dependent signaling in reporter cells; 0.98% of 360,000 active; inhibition, % at 10 µM; AID 1347056; Q293 LMP1-TROYcd NF-kB luciferase reporter, 4 h;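 active = compounds whose plate-normalised and pattern-corrected inhibition of the luciferase reporter signal at the single screening dose is 50% or more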
TWEAK Fn14 block = blocks TWEAK-Fn14 interaction in a reporter cell assay. TWEAK-stimulated Fn14 reporter cells, luciferase luminescence, 8 h. inhibition, % at 10 µM. 2% of 360,000 active. AID 1159606; in the data active = inhibition above about 50%
LMP1 NFkB inh = inhibitors of Epstein-Barr LMP1-induced NF-kappaB reporter; LMP1-induced NF-kappaB luciferase reporter cells, luminescence; inhibition, % at 12.5 µM; 0.69% of 350,000 active; AID 504558; in the data active = inhibition above about 41%; inconclusive = no clear call, values can overlap the other calls
Numbers stand for hits; 0 = inactive; ? = inconclusive; - = no result shown; ! = not active in a repeat. Hits are enriched below; roughly 2.6% of the tested compounds scored in any of these assays.

SMILES	HSP90 refold inh	aDG glyco up	LGR2 inh	TROY NFkB inh	TWEAK Fn14 block	LMP1 NFkB inh
C[CH2][Hg][S]c1ccccc1C(=O)O	-	0	95.6	0	92.2	0
CC1=CC2OC3CC4OC(=O)C=CC=CC(C(C)O)OCC(O)C(C)CC(=O)OCC2(CC1O)C4(C)C31CO1 (configuration not stated)	-	0	107.0	84.2	99.3	83.6
CC(=O)O[C@@H]1CC[C@]2(C)C3CC[C@]4(C)C(=O)[C@H](O)CC4C3[C@@H](OC(C)=O)C[C@H]2C1 (some centres not stated)	-	0	0	0	52.8	0
O=C(Cc1ccncc1)N1CCCCN2[C@H](CO)[C@@H](c3ccc(C#CC4(O)CCCC4)cc3)[C@@H]2C1	-	-	0	-	-	-
CCOC(=O)[C@]12Cc3cc(C)ccc3[C@H]1N(Cc1ccccc1)C(=O)c1ccccc12	-	0	0	0	0	0
O=C(O)c1cc[c]([Hg][Cl])cc1	-	0	-	0	64.6	0
C/C=C/c1ccc(C2[C@H]3CNC[C@@H]2N3CC2CCCCC2)cc1 (some centres not stated)	-	-	0	-	-	-
Clc1ccc(C[n+]2c(-c3ccccc3)cc(-c3ccccc3)cc2-c2ccccc2)cc1	-	0	0	50.9	73.3	?
O=C(Cc1ccccn1)N1CCCCN2[C@H](CO)[C@H](c3ccc(Br)cc3)[C@H]2C1	-	-	0	-	-	-
COc1cccc(-c2ccc3n(c2=O)C[C@H]2[C@H](CO)[C@@H](C(=O)O)[C@@H]3N2Cc2ccccc2F)c1	-	-	0	-	-	-
CCn1c(O)c(N=Nc2ccc(S(=O)(=O)N3CCOCC3)cc2)c(=O)n(CC)c1=S	0	0	0	0	57.0	0
CC(=O)O[C@H]1CC[C@]2(C)C3CC[C@@]4(C)C(C[C@@H](O)[C@@H]4O)C3[C@@H](OC(C)=O)C[C@H]2C1 (some centres not stated)	-	0	0	0	0	0
CC(C)OC(=O)c1c(N)n(CC2CCCO2)c2nc3ccccc3nc12 (configuration not stated)	16.2	0	-	0	0	0
NCCc1cc(O)c(O)cc1O	-	0	0	0	56.4!	0
CCCC#Cc1ccc([C@H]2[C@@H](CO)N3CCCCN(C(=O)Cc4ccccn4)C[C@@H]23)cc1	-	-	0	-	-	-
CCCCCN1C(=O)c2ccccc2[C@@]2(C(=O)OCC)Cc3cc(OC)ccc3[C@@H]12	-	0	64.5	0	0	-
COc1c2c(cc3c1OCO3)CCN(C)C2	-	0	0	0	0	79.0
O=C(O)[C@H]1[C@H](CO)[C@H]2Cn3c(ccc(-c4cccc(F)c4)c3=O)[C@@H]1N2CCc1ccccc1	-	-	0	-	-	-
COc1ccc2c(c1)[nH]c1c(C)nccc12	-	0	0	0	65.1	0
CCn1c(O)c(N=Nc2cccc(S(=O)(=O)N3CCOCC3)c2)c(=O)n(CC)c1=S	0	0	0	0	0	0
Fc1ccc(C[n+]2c(-c3ccccc3)cc(-c3ccccc3)cc2-c2ccccc2)cc1	-	-	0	-	-	-
CN1[C@H](CO)[C@H]2c3ccccc3NC[C@H]21	-	-	0	-	-	-
CC(C)CCn1c(N)c(C(=O)OCC2CCCO2)c2nc3ccccc3nc21 (configuration not stated)	0	0	-	60.3	0	0
Cc1cc(O)c2c(c1)C(=O)C13C(=C2O)C(=O)[C@H]2[C@@H](O)[C@@H]1[C@H]1[C@H](O)[C@@H]3C(=O)C3=C(O)c4c(O)cc(C)cc4C(=O)C312 (some centres not stated)	-	0	-	0	71.7	0
CCOC(=O)[C@]12Cc3cc(C)ccc3[C@H]1N(C(C)C)C(=O)c1ccccc12	-	0	69.0	0	0	-
SMILES	HSP90 refold inh	aDG glyco up	LGR2 inh	TROY NFkB inh	TWEAK Fn14 block	LMP1 NFkB inh
COC(=O)[C@@H]1[C@@H](CO)[C@@H]2Cn3c(ccc(C4=CCCC4)c3=O)[C@H]1N2S(=O)(=O)c1cn(C)cn1	-	-	0	-	-	-
O=C(O)[C@@H]1[C@@H](CO)[C@@H]2Cn3c(ccc(-c4cccnc4)c3=O)[C@H]1N2S(=O)(=O)c1ccccc1F	-	-	0	-	-	-
COc1ccc(C(=O)O)cc1OC	-	0	0	0	0	0
CCn1nc(-c2cccs2)nc2c(=O)n(C)c(=O)nc1-2	-	0	-	66.4	73.4	0
O=c1[nH]c(=S)[nH]c(O)c1N=Nc1ccc(SC(F)F)cc1	0	0	0	0	58.2	0
Cc1nccc2c1[nH]c1ccc(Br)cc12	-	0	0	0	0	0
CC1=CC2OC3CC4OC(=O)C=CC=CC(=O)OCCC(C)C(O)C(=O)OCC2(CC1O)C4(C)C31CO1 (configuration not stated)	-	0	-	84.4	96.0	84.6
